# Only some compounds are listed: those with a hit (about 14% of all), similar ones and a draw of the others.
# Pf growth 96h = Primary qHTS for delayed death inhibitors of the malarial parasite plastid, 96 hour incubation | P. falciparum luciferase reporter growth, 96 h | Potency, µM (top dose mostly 28.7 µM), for the others: at the top dose activity change, negative = inhibition, hits mostly inhibitors | 6.9% of 320,000 active; also: potency is read from the fitted curve at half-maximal effect
#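 Erythrocytes infected with luciferase-expressing P. falciparum were dispensed at 2% hematocrit and 0.05% parasitemia (final), then incubated with compounds 96 hours at 37 C in 5% CO2. Luminescence after detection reagent addition reported growth.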
# Pf growth 48h = Primary qHTS for delayed death inhibitors of the malarial parasite plastid, 48 hour incubation | Potency, µM (doses to about 28.7 µM), for inactives: at the highest dose activity change, negative = inhibition, actives largely listed as inhibitors | 5.9% of 310,000 active | P. falciparum luciferase growth in erythrocytes, 48 h; also: potency is read from the fitted curve at half-maximal effect
#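 Parasite viability was followed by luminescence of a genomically integrated firefly luciferase. Cultures held 0.1% parasitemia at 2% hematocrit (final), incubated under 5% CO2 at 37 C.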
# Sm TGR block = qHTS Assay for the Inhibitors of Schistosoma Mansoni Peroxiredoxins | Schistosoma mansoni thioredoxin glutathione reductase (TGR), Q962Y6 | purified TGR, DTNB reduction, TNB absorbance 405 nm | Potency, µM (titrated, usually from 114 µM), for the others: at the top dose activity change, negative = inhibition, usual class: inhibitors | 3% of 360,000 active; also: potency is read from the fitted curve at half-maximal effect; nearly all actives have a fitted effect of over 60% in size
#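 TGR 20 nM + NADPH 100 uM (dispensed conc.), cpd preinc 15 min RT; start with NADPH (500 uM addition) then DTNB (15 mM addition). Kinetic TNB absorbance, 405 nm filter. Four-parameter Hill fit across titration.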
# HCMV antiviral = qHTS Assay for inhibitors of the human cytomegalovirus (HCMV); AID 1259415, 2018; HFF cells, HCMV-luciferase reporter, 72 h; hits give low values; 4.5% of 410,000 active; activity change, negative = inhibition, % at 57.5 µM; in the data active = activity change below about -60%; inconclusive = no clear call, values can overlap the other calls; inactive = above about -39%
#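 Luciferase read-out from HCMV-luciferase-infected HFFs (MOI 1 PFU/cell) 72 h post infection at 37C; compounds added after 16 h cell attachment; activity normalized between buffer-only basal and Salinomycin (10uM) inhibitor controls.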
# FBPA Giardia inh = qHTS Assay for Inhibitors of Fructose-1,6-bisphosphate Aldolase from Giardia Lamblia; A8B2U2; purified Giardia FBPA; Potency, µM (top dose mostly 59.6 µM), without a hit: at the highest dose activity, negative = inhibition, actives largely listed as inhibitors; 0.71% of 290,000 active; also: potency is read from the fitted curve at half-maximal effect; nearly all actives have a fitted effect of over 55% in size
# Target sequence (A8B2U2 whole entry, looked up): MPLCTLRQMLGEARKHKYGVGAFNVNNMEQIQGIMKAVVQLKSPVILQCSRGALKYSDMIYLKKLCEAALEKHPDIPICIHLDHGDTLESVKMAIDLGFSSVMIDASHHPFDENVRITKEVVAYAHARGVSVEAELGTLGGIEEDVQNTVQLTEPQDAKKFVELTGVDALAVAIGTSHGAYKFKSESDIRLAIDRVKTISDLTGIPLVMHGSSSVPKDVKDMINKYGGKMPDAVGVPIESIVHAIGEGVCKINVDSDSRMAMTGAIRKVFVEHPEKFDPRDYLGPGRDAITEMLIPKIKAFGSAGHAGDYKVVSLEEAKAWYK
#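 40 nM FBPA preincubated 10 min at RT with compound (up to 57.5 uM final), then substrate plus GAPDH/TPI/NAD/arsenate coupling and diaphorase/resazurin added. Fluorescence read after 20 min at RT, 525/598 nm.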
# An asterisk follows results filed as active; ? = inconclusive; . = no result given; ! = not confirmed by another sample; [ ] = remark or other dose. Unless noted, calls follow the shape of the dose curve; as a rule, active = well fitted curve in the direction sought with a large enough effect; inconclusive = small, poorly fitted or top-dose-only effect, or another doubt; inactive = no such curve, though single readings can be large; an effect the other way counts as inactive or inconclusive. % is scaled to controls: 0 for no effect and ±100 for the full control effect.
SMILES,Pf growth 96h,Pf growth 48h,Sm TGR block,HCMV antiviral,FBPA Giardia inh
Cc1cc(C)c(NC(=O)C2CCCN2CCO)c(C)c1 (centres undefined),.,6.8%,-27.8%,28.8,9.7%
COc1ccc(/C=C/C(=O)NC(=S)NCCc2ccc(OC)c(OC)c2)cc1,?,?,2.7%,-61.8*,0.8%
COc1ccc(OC)c2sc(N(CCCN(C)C)C(=O)CCS(=O)(=O)c3ccccc3)nc12,20.3%,?,3.16µM*,15.6,.
O=C(NN1CCOCC1)c1cc(-c2ccc(Br)s2)nc2ccccc12,0.1%,29.9%,1.6%,-25.0,1.7%
O=S(=O)(NCCc1cn2ccsc2n1)c1ccc(Cl)cc1,.,.,35.5µM*,-27.9,.
COc1ccc(-c2c(-c3ccc(OCC(=O)NN)cc3O)n[nH]c2C)cc1,9.28µM*,?,2.0%,18.4,-27.2%
CCOc1ccccc1-n1nnnc1SCC(=O)N1CCCC1=O,.,.,.,33.5,.
COc1ccccc1NC(=S)N(Cc1ccc(C)cc1)Cc1cccnc1,?,13.3%,1.0%,33.9,-9.4%
COc1ccc(OC)c(CNC(=O)C(C)n2nc(C)c3c(C)n(-c4ccccc4)nc3c2=O)c1 (centres undefined),?,-10.4%,-12.1%,-23.5,.
Cc1ccc(NS(=O)(=O)c2ccc(-n3cccn3)cc2)cc1Cl,.,.,6.4%,-33.1,.
Cc1ccccc1NC(=O)N1CCC(C(=O)c2ccc(F)cc2)CC1,?,4.2%,3.4%,-38.0,0.9%
CCn1c(=O)cc(SCC(=O)Nc2cccnc2)c2ccccc21,11.7µM*,14.0%,6.3%,36.4,9.7%
O=C(c1cnn(-c2ccc(F)cc2)c1-n1cccc1)N1CCN(c2cccc(Cl)c2)CC1,.,.,1.2%,-28.2,.
CC1(c2cc(F)ccc2F)NC(=O)N(CC(=O)Nc2cccc(S(=O)(=O)N3CCCC3)c2)C1=O (centres undefined),?,11.7µM*,-1.0%,0.0,.
Cc1ccc([C@@H]2C[C@H]3[C@@H](CN2S(=O)(=O)c2ccc(Cl)cc2)C(=O)C[C@@H](c2ccc(C)cc2)N3S(=O)(=O)c2ccc(Cl)cc2)cc1,.,.,.,5.1,.
N#Cc1ccc(Oc2nc(Nc3ccc(F)cc3)nc(N3CCCC3)n2)cc1,4.15µM*,.,0.6%,17.1,-3.0%
O=C(CSc1nnc(CNC(=O)c2c(F)cccc2Cl)o1)c1ccccc1,9.28µM*,-7.1%,3.4%,-1.0,0.3%
C=C1N(S(=O)(=O)C(F)(F)F)CCC12CN(Cc1ccccc1)c1ccccc12 (centres undefined),.,.,.,4.1,.
O=C(N[C@@H]1CC[C@H](CCn2cc(-c3ccccn3)nn2)O[C@@H]1CO)c1ccncc1,.,.,.,-11.8,.
COc1ccc(C2=NO[C@@H]3C(=O)N(c4cccc(C)c4C)C(=O)[C@H]23)cc1OC,.,3.8%,-14.3%,2.3,-28.0%
CC(C)N(C(=O)C[n+]1ccc(/C=N/O)cc1)C(C)C,-7.1%,26.6%,-9.3%,-19.4,1.1%
CCC(Cc1ccccc1)NC(=O)CCn1cccc1 (centres undefined),5.86µM*,12.6%,-30.9%,10.7,0.5%
O=S(=O)(Nc1cc2nc3ccccc3nc2n1Cc1ccccc1)c1ccc(Cl)cc1,0.828µM*,1.31µM*,-16.8%,-90.7*,?
COC(=O)c1ccc(NC(=O)CSc2nc3ccc(N4C(=O)C5C6C=CC(C6)C5C4=O)cc3s2)cc1 (centres undefined),9.28µM*,?,-2.4%,-64.5*,1.0%
O=C(NCC1CC1)c1ccc(Oc2cc(Cl)cc(Cl)c2)o1,9.28µM*,11.7µM*,?,14.0,2.2%
SMILES,Pf growth 96h,Pf growth 48h,Sm TGR block,HCMV antiviral,FBPA Giardia inh
NCCCCCCC(O)(P(=O)(O)O)P(=O)(O)O,.,.,.,.,2.4%
COC(=O)c1cc(NC(=O)CCc2c(C)nc3c(c(C)nn3C(C)(C)C)c2C)cc(C(=O)OC)c1,.,.,-9.7%,8.4,.
COC(=O)c1ccc(NC(=O)C2CCN(C(=O)c3cc(OC)c(OC)c(OC)c3)CC2)cc1,?,.,2.7%,-101.1*,1.6%
COc1cccc(NC(=O)NNS(=O)(=O)c2ccc(OC)cc2OC)c1,99.9%,7.8%,2.5%,?,3.9%
O=C(Nc1nc2n(n1)C(c1ccccc1)C=C(c1ccc(Cl)cc1)N2)c1ccco1 (centres undefined),.,.,14.1µM*,6.3,.
O=C(NCCCN1CCOCC1)c1ccc(-n2nc(C(F)(F)F)cc2-c2cccs2)cc1,.,9.28µM*,0.2%,-67.2*,3.5%
CCOC(=O)Cn1ccc2cc(S(=O)(=O)N3CCCC3)ccc21,.,.,.,-17.7,.
Nc1ncnc2c(C3OC(CO)C(O)C3O)c[nH]c12 (centres undefined),.,.,.,-97.5*,.
COc1ccc(OCC(=O)Nc2ccc(S(=O)(=O)N(C)c3ccccc3)cc2)cc1,?,2.3%,7.0%,-15.5,5.9%
Cc1ccc(-c2c[n+](CC(=O)c3cccs3)c3n2CCC3)cc1,4.15µM*,2.33µM*,0.7%,?,5.6%
CCN1CCN(C(=O)c2ccc3c(c2)N(Cc2cc(C)ccc2C)C(=O)c2ccccc2S3(=O)=O)CC1,.,.,-6.0%,23.9,.
Cc1ccc(CNC(=O)CSc2nc3ccsc3c(=O)n2NC(=O)c2ccccc2)cc1,36.8%,59.5%,11.2%,53.6,-0.2%
O=C(Nc1ccc2ccccc2c1)N1CCN(c2ncccc2C(F)(F)F)CC1,?,?,-1.6%,8.9,?
Cc1cc(NC(=O)C2CCCC2)n(-c2nc3ccccc3[nH]2)n1,10.4µM*,8.28µM*,-10.0%,-6.5,.
CC(Sc1nc2sccc2c(=O)n1-c1ccccc1)C(N)=O (centres undefined),1.65µM*,?,7.0%,12.9,-0.2%
CC12CCC(c3c(C(=O)N4CCOCC4)nn(-c4ccccc4)c31)C2(C)C (centres undefined),1.31µM*,?,9.4%,-7.1,11.4%
CCOC(=O)N1CCN(C(=O)c2c[nH]c3ccc(S(=O)(=O)N(C)c4ccc(OCC)cc4)cc3c2=O)CC1,13.1µM*,23.8%,3.9%,-29.7,.
Cc1cc(N2CCN(C)CC2)nc2ccc(NC(=O)Nc3ccccc3Cl)cc12,.,.,3.2%,-99.8*,.
CCOc1cc(/C=N/NC(=O)c2ccccn2)ccc1OC(=O)c1ccc(F)cc1,149.1%,-10.2%,50.1µM*,16.0,.
COc1ccccc1NC(=O)CSc1nnc(-c2ccccn2)n1Cc1ccco1,11.7µM*,?,39.8µM*,-5.0,1.8%
CCn1cc(C(=O)N[C@@H](CCSC)C(=O)NC(C)(C)CO)c(=O)c2cc3c(cc21)OCO3,1.47µM*,1.85µM*,-1.4%,?,-3.8%
COCCN(C(=O)Cn1nnc2ccccc21)C(C(=O)NC1CCCC1)c1cccc(OC)c1OC (centres undefined),-5.7%,?,-22.8%,-1.3,2.5%
